Experimental data as given in PubChem BioAssay AID624481 (The Scripps Research Institute Molecular Screening Center, 2012).
The source made the active and inactive calls. Cut-off read from the data, not from the text of the source: active = inhibition above about 50%; inactive = the rest.

molecular target: Prolyl endopeptidase-like (Mus musculus) (UniProt Q8C167); experiment: purified PREPL inhibitors, PREPL inhibitor project, biochemical, gel-based competitive ABPP, fluorescence, HTS hits (AID 624481); conditions: at 20 µM, active compounds read high
Sequence (Q8C167 whole entry, looked up): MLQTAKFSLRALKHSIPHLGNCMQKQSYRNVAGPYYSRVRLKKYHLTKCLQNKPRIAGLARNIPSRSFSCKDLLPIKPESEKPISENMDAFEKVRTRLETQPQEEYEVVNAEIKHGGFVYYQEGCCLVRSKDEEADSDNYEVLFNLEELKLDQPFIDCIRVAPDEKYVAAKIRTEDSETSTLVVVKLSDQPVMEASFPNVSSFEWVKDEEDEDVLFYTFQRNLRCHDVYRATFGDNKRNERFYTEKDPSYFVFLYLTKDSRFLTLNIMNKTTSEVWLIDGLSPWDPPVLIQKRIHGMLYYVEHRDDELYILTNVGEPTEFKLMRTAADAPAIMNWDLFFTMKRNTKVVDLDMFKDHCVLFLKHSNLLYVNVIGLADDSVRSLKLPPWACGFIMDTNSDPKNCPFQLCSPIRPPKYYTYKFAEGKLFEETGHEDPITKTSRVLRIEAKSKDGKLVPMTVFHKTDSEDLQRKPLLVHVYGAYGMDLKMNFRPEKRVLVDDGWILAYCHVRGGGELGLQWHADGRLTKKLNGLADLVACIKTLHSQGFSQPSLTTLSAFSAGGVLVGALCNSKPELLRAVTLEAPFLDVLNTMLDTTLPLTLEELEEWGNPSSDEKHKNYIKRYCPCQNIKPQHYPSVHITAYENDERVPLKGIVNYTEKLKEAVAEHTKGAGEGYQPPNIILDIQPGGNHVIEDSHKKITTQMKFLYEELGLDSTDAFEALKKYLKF

inhibition, inactive:
Cc1c(NCc2cc(Cl)cc(Cl)c2O)c(=O)n(-c2ccccc2)n1C -28%
COc1ccc(OCC(=O)NNc2c3ccccc3nc3ccccc23)cc1 -2%
COc1ccc(NC(=O)N2CCN(c3ccc([N+](=O)[O-])cc3)CC2)cc1OC -40%
C[C@H](CO)N1C[C@H](C)[C@H](CN(C)Cc2ccccc2)Oc2c(NC(=O)Nc3ccc(F)cc3)cccc2C1=O -56%
CN(C)CCCNc1cc(C(C)(C)C)nc2c(-c3ccccc3)cnn12 -34%
C#CCOCCOCCOCCNc1nc(N2CCN(C(=O)C(Cc3ccc(O)cc3)n3cc(C(N)CC(C)C)nn3)CC2)nc(N2CCN(C(=O)C(Cc3cc4ccccc4[nH]3)n3cc(C(N)Cc4ccc(O)cc4)nn3)CC2)n1 (stereo not drawn) -100%
CN(C)c1ccc(C(CNC(=O)COc2ccc(Cl)cc2)N2CCCC2)cc1 (stereo not drawn) -25%
CCCCCNC(=O)c1ccc2c(=O)[nH]c3c(C(=O)NCC4CCCO4)sc(=S)n3c2c1 (stereo not drawn) -19%
CCC(CN(C)C)Oc1cc(NCc2ccccc2)c2ncn(C(C)C)c2c1 (stereo not drawn) -65%
COc1ccc(N2CCN(c3ccc4nnc(CCC(=O)Nc5ccc(C)cc5)n4n3)CC2)cc1 -20%
Cc1cc(C)c2nc(C)cc(NN=Cc3ccc(O)cc3)c2c1 -1%
C[C@H]1CN([C@@H](C)CO)C(=O)Cc2cc(NC(=O)CCN3CCOCC3)ccc2O[C@@H]1CN(C)Cc1ccc(Oc2ccccc2)cc1 -27%
Cc1cc2cc(CNC(=O)c3ccc(Br)o3)ccc2n1C 38%
